Data on 40 compounds can be found in PubChem BioAssay (Tox21).

Results filed as inconclusive are left out. A call without a number means that no potency is given here. Calls of active or inactive are those of the source. Calls come from the whole dose curve; as a rule, active = well fitted cell-killing curve with a large enough effect in the repeat runs; inconclusive = weak or mixed curves, or effect the other way; inactive = flat fitted curve, though single readings scatter.

The assay in a line: qHTS assay to identify small molecule agonists of the constitutive androstane receptor (CAR) signaling pathway - cell viability counter screen (AID 1224836). Note: nearly all actives have a fitted effect of over 45% in size. Conditions: HepG2-CYP2B6-hCAR viability, CellTiter-Fluor, 23 h, PK11195 added to every well; series mostly up to 92.4 µM; viability change, negative = cytotoxic: at the top concentration. From the text: U.S. Tox21 Program National Center for Advancing Translational Sciences [NCATS] NIH Chemical Genomics Center [NCGC] U.S. Environmental Protection Agency [EPA] National Institutes of Environmental Health Sciences [NIEHS] National Toxicology Program [NTP] U.S. Food and Drug Administration [FDA] Tox21 Assay Overview: The constitutive androstane receptor (CAR) is a nuclear receptor which regulates multiple drug metabolizing enzymes (DMEs) and transporters. Activating CAR will generally increase the transcription and subsequent translation of CYP2B6 and CYP3A4. These two DMEs represent about 50% of the drug metabolizing potential in the body. […] Recently, there have also been studies performed indicating CARs role in energy metabolism and cancer therapy. Therefore, inducing CARs activity could have a potential effect on diabetes and cancer. Identifying environmental toxins and compounds which modulate CAR, through the use of the Tox21 10K compound collection, will be an important step in determining the toxicity and potential therapeutic effects these factors will have on the human body. To differentiate true CAR agonists from cytotoxic substances, the assay is multiplexed with a cell viability assay.
Tox21 Assay Protocol Summary: A double-stable (hCAR and CYP2B6-2.2kb) transfected cell line, derived from human hepatoma (HepG2) cells, was utilized for the duration of the quantitative high-throughput screens. The HepG2-CYP2B6-hCAR cells were dispensed at 2500 cells/4 uL/well in 1536-well white solid bottom plates using a Multidrop Combi. After the assay plates were incubated at 37 C/5% CO2 for 4 hrs, 23 nL of compounds at 15 concentrations (from 5-48 columns) or positive control (from 1 to 4 columns) were transferred to the assay plates using a Pintool station. One uL of PK11195 (final concentration = 0.75 uM) was added, using a Flying Reagent Dispenser, inside each well. After a 23 hr incubation period at 37 C/5% CO2, 1 uL of CellTiter-Fluor reagent was added into each well of the assay plates using a Flying Reagent Dispenser. The fluorescence intensity in the plates was then measured using a ViewLux plate reader.
For `c1ccc(OP(Oc2ccccc2)Oc2ccccc2)cc1`, the Potency entry was “inactive”.
For `[O-][Cl+2]([O-])O`, the Potency entry is “inactive”.
Same read-out and setting: as for `CN(C)[C@@H]1C(=O)C(C(N)=O)=C(O)[C@@]2(O)C(=O)C3=C(O)c4c(O)cccc4[C@@](C)(O)[C@H]3C[C@@H]12`, the entry is “inactive”; as for `NCC(O)c1ccc(O)cc1` (stereo not given), “inactive”.
Turning to `Nc1c(Cl)c(Cl)nc(C(=O)O)c1Cl`, the Potency result is “inactive”.
As for `Nc1ccc(Br)cc1`, the “viability change, negative = cytotoxic” value was -6.59% (inactive).
Take `C1CC2OC2CC1C1CO1` (stereo not given): the Potency entry was “inactive”.
The same measure, in the same setting: as for `c1cc2c3c(cccc3c1)CC2`, the entry is “inactive”.
Same read-out and setting: then `CCNc1nc(NC(C)(C)C)nc(SC)n1`, with “inactive”; and `OCCN(CCO)CCO`, with “inactive”.
Take `O=S(=O)(c1ccc(Cl)cc1)c1cc(Cl)c(Cl)cc1Cl`: the Potency entry is “inactive”.
Regarding `Cc1[nH]c(=O)n(C(C)(C)C)c(=O)c1Cl`, the Potency result is “inactive”.
Turning to `BrCCBr`, the Potency result was “inactive”.
As for `CC(C)NC(=O)N1CC(=O)N(c2cc(Cl)cc(Cl)c2)C1=O`, the Potency result was “inactive”.
Take `CN(N=O)c1ccccc1`: the Potency result is “inactive”.
On the same count and under the same terms, then `c1ccc2c(c1)Oc1ccccc1O2`, with “inactive”.
On to `CCNc1nc(NC(C)C)nc(SC)n1`, for which the Potency result was “inactive”.
On the same count and under the same terms, then `CCCCCCCCCl`, with “inactive”; and `O=[N+]([O-])c1ccc([As](=O)(O)O)cc1`, with “inactive”.
Take `CCCCCCCCCCCC#N`: the Potency entry was “inactive”.
`C#CC(C)(C)NC(=O)c1cc(Cl)cc(Cl)c1`: the Potency result was “inactive”.
`CCOP(OCC)OCC`: the Potency result was “inactive”.
Take `Cn1cc(-c2ccccc2)c(=O)c(-c2cccc(C(F)(F)F)c2)c1`: the “viability change, negative = cytotoxic” value is -14.3% (inactive).
In the case of `Cc1ccccc1O`, the Potency entry is “inactive”.
On the same count and under the same terms, as for `[N-]=[N+]=[N-]`, the entry is “inactive”; as for `Cc1ccc(N)cc1N`, “inactive”; as for `CC(C)C1(C)N=C(c2nc3ccccc3cc2C(=O)O)NC1=O` (stereo not given), “inactive”.
On the same count and under the same terms, as for `CC(C)OC(=O)Nc1cccc(Cl)c1`, the entry is “inactive”; as for `Cc1cc(Cl)ccc1O`, “inactive”.
On the same count and under the same terms, then `CCCCOC(=O)c1ccccc1C(=O)OCCCC`, with “inactive”.
Take `CCCCCOC(=O)c1ccccc1C(=O)OCCCCC`: the Potency result was “inactive”.
On the same count and under the same terms, then `C1CN2CCN1CC2`, with “inactive”; and `O=[N+]([O-])c1ccccc1`, with “inactive”.
`COP(N)(=O)SC` (stereo not given): the Potency entry is “inactive”.
Same read-out and setting: then `CC(C)(C)OOC(C)(C)C`, with “inactive”; and `O=S(=O)(c1ccc(O)cc1)c1ccc(O)cc1`, with “inactive”; and `OC(O)C(Cl)(Cl)Cl`, with “inactive”.
The same measure, in the same setting: then `Clc1ccccc1Cl`, with “inactive”.
On to `O=c1ccc(=O)[nH][nH]1`, for which the Potency entry was “inactive”.
Still for that read-out and setting: then `Clc1ccc(Cl)cc1`, with “inactive”.
